High-throughput results from PubChem.
In the library only some 5% were active in any assay of this set; here they are far more common.
AHR activator = activators of human aryl hydrocarbon receptor | P35869 | AID 2796 | AHR-responsive luciferase reporter cells, luminescence | 320,000 compounds, 2.5% hits | activation, % at 5 µM; in the data active = activation above about 47%;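 also: 0% = vehicle wells and 100% = reference agonist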
SENP7 block = blocks the human protease SENP7. inhibition, % at 5 µM. Q9BQF6. 330,000 compounds, 1.5% hits. recombinant SENP7, Z-RLRGG-aminoluciferin luminescence, 40 min. AID 434973;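 active = inhibition above about 50% at the single test dose, limit read from the data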;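 also: plate controls were DMSO with enzyme for no effect and no enzyme buffer wells for full effect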
SENP6 inh = inhibitors of human SENP6 protease | 330,000 compounds, 1.8% hits | Recombinant SENP6 catalytic domain, aminoluciferin luminescence | inhibition, % at 10 µM | Q9GZR1;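 active = inhibition above about 50% at the single tested dose, limit read from the data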;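 also: plate controls were DMSO wells with enzyme for no effect and DMSO wells lacking enzyme for full effect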
SENP8 block-1 = blocks the human protease SENP8. Q96LD8. purified SENP8, Z-RLRGG-aminoluciferin cleavage, luminescence. inhibition, % at 10 µM. 330,000 compounds, 1.2% hits. AID 2540; in the data active = inhibition above about 50%
Target sequence (Q96LD8 whole entry, looked up): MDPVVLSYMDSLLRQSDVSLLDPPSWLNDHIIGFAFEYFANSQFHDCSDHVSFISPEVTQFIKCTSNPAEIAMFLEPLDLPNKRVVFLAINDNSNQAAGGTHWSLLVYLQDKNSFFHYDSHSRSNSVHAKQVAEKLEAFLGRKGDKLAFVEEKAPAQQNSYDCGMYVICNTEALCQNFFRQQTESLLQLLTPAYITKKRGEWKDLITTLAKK
EBI2 antag = EBI2 (human) antagonism; P32249; EBI2 beta-arrestin recruitment, luminescence, 7a,25-OHC stimulated; inhibition, % at 5 µM; 360,000 compounds, 0.81% hits; in the data active = inhibition above about 38%;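 also: enzyme fragment complementation signal reports receptor beta-arrestin coupling in cells; 0% = agonist plus DMSO wells and 100% = wells without agonist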
SENP8 block-2 = inhibitors of human SENP8 protease. recombinant SENP8, Nedd8 substrate fluorescence. AID 602440. 360,000 compounds, 0.64% hits. inhibition, % at 20 µM. Q96LD8; in the data active = inhibition mostly above about 40%, no sharp cut-off; inactive = mostly below about 27%
EBI2 antag conf = confirmation of human EBI2 receptor antagonists; 2,400 compounds, 29% hits; shares compounds with EBI2 antag; EBI2 beta-arrestin luminescence, 7a,25-OHC antagonism; inhibition, % at 5 µM; AID 651997;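 active = inhibition of at least 50%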
EBI2 ag = counter-screen for EBI2 antagonists: EBI2 agonist activity; shares compounds with EBI2 antag; EBI2-expressing cells, agonist mode, luminescence, 60 min; 0% vehicle, 100% 7α,25-dihydroxycholesterol control; activation, % at 5 µM; 2,400 tested, under 10 active; AID 652000;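 active = activation of at least 50%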
bGal cs = inhibits E. coli beta-galactosidase, counter-screen for EBI2 antagonists; inhibition, % at 5 µM; purified beta-galactosidase, luminescent Galacton Star, 15 min; 2,400 compounds, 1% hits; shares compounds with EBI2 antag;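 active = replicate-average signal at least 3 plate SD below neutral wells, shown as high inhibition, flagging enzyme-inhibiting false positives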;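 also: 0% = DMSO wells with enzyme and 100% = wells lacking enzyme; higher means stronger loss of beta-gal luminescence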
An asterisk follows results filed as active; / = no result shown.

SMILES | AHR activator | SENP7 block | SENP6 inh | SENP8 block-1 | EBI2 antag | SENP8 block-2 | EBI2 antag conf | EBI2 ag | bGal cs
Cc1cc(C)c(S(=O)(=O)N2CCN(C(=O)C3COc4ccccc4O3)CC2)c(C)c1 (stereo unspecified) | -1 | 2 | -2 | 13 | 88* | 4 | 71* | 6 | 2
COc1ccc(-n2c(Cc3cccn3C)nnc2SCC(=O)NCCc2ccccc2)cc1 | 3 | -4 | -3 | -7 | 44* | 4 | 36 | -1 | 4
COc1cc(CN2CCC(C(=O)NCCC(C)C)CC2)ccc1OCc1ccccc1 | 4 | 4 | 7 | 8 | -3 | 5 | / | / | /
COc1ccc(OCC(=O)Nc2ccc(N3CCOCC3)cc2)cc1 | 2 | 0 | -35 | -2 | 84* | 8 | 79* | -1 | -6
CCN(CC)S(=O)(=O)c1ccc(N=NC2=C(O)CCCC2=O)cc1 | -2 | 8 | 26 | 4 | -1 | 19 | / | / | /
Cc1ccc(C)c(NC(=O)COC(=O)c2nc(Cl)ccc2Cl)c1 | 11 | 4 | 4 | 5 | -4 | -13 | / | / | /
CCCCC(=O)Nc1cc(OC)c(NC(=S)Nc2ccc(OC)cc2)cc1OC | / | / | / | / | 20 | 2 | / | / | /
COc1ccc(-c2nc3ccc(C)cn3c2Cc2ccccc2)cc1OC | / | / | / | / | 19 | -369 | / | / | /
O=C(O)COc1ccc2c(c1)O/C(=C\c1cccs1)C2=O | -1 | 5 | 4 | 4 | -6 | -180 | / | / | /
N#CCCn1c(SCC(=O)Nc2ccc(N3CCOCC3)cc2)nc2ccccc21 | 10 | -3 | -7 | 5 | -10 | 26 | / | / | /
Cc1cccc(-n2nc3c(c2NC(=O)C(C)C)CSC3)c1 | 2 | -4 | -7 | 3 | 4 | -71 | / | / | /
O=C(C1CCN(S(=O)(=O)c2cccc3cccnc23)CC1)N1CCn2c1nc1ccccc12 | -8 | 7 | 6 | -5 | 92* | -2 | 84* | -5 | 86*
CCC(C)(C)C1CCC2(CC1)NC(=O)N(CC(=O)Nc1nc(-c3ccc(C)cc3)cs1)C2=O (stereo unspecified) | -1 | -6 | 2 | -3 | 43* | 4 | 13 | 2 | 5
Cc1noc(C)c1CSCC(=O)N(C)CC(=O)Nc1ccccc1Cl | 0 | -4 | 3 | -6 | -6 | 5 | / | / | /
O=C(CN1CCN(CC(=O)Nc2cccc(F)c2)CC1)Nc1ccc(-c2ccccc2)cc1 | -2 | 8 | 10 | 0 | 14 | 2 | / | / | /
N#Cc1cccc(N2[C@@H](Cc3cc4ccccc4n3Cc3ccccc3)COC[C@H]2Cc2ccc3ccccc3c2)c1 | / | / | / | / | 2 | -403 | / | / | /
CN(C)c1ccc(-c2ccc3c(=O)c4ccccc4n(C)c3c2)cn1 | 16 | 12 | 13 | -6 | -9 | -479 | / | / | /
Cc1ccc(/C=N/NC(=O)CN2CCN(S(=O)(=O)c3ccc(Br)cc3)CC2)s1 | 0 | 5 | -10 | -7 | 69* | 12 | 52* | 0 | 5
COc1ccccc1C=NN=Cc1ccccc1O | / | / | / | / | 1 | 22 | / | / | /
COc1ccc(CN2CCN(C(=O)c3ccc(-c4ccccc4)cc3)CC2)c(OC)c1OC | 1 | 3 | -10 | 4 | 68* | -1 | 49 | 0 | -19
Nc1ccn(Cc2ccc(F)cc2)n1 | -2 | 2 | 4 | 1 | 7 | 11 | / | / | /
COc1ccc(-n2nc(C(=O)NCC(=O)NCC3CCCO3)c3ccccc3c2=O)c(OC)c1 (stereo unspecified) | -2 | 2 | -3 | -7 | 0 | 4 | / | / | /
CCn1c(-c2ccccc2Cl)nn(CC(=O)NCCc2ccccc2)c1=S | 4 | -4 | -4 | 0 | 57* | 21 | 31 | -1 | -6
O=C(COc1cccc(Cl)c1)N/N=C\c1cc2ccccc2nc1Cl | 7 | -1 | 11 | -7 | 53* | -193 | 42 | -1 | -10
